Some test systems named below: NCI-H23 lung; NCI-H226 lung; NCI-H322M lung; HOP-62 NSCLC; NCI-H460 lung; HOP-92 NSCLC; NCI-H522 lung; A549/ATCC NSCLC; 786-0 renal; COLO 205 colon.
Assay in all cases: NCI-60 one-dose screen, 48 h (100 = growth as untreated, 0 = no growth, -100 = all killed)
Common to all, as to conditions: 10 µM unless noted

About 83,000 compounds went through this panel and 20% of them were active in at least one assay; those are over-represented in the sample as a whole.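 Results are percent growth after 48 hours of single-concentration exposure. 100 means growth as in untreated cells, lower positive values show inhibition; negative values down to -100 show cell death.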 A number with no mark means an inactive call. The source made the active and inactive calls. The calls were made as follows: active = growth percent below 10; inactive = the rest.

Regarding `NC(N)=NS(=O)(=O)c1ccc(N=Nc2c(N)nn(-c3ccc([N+](=O)[O-])cc3[N+](=O)[O-])c2N)cc1`, the growth was 98.1% in the assay with NCI-H23 lung; 93.3% in the assay on NCI-H226 lung; 92.9% in the assay on NCI-H322M lung; 104% in the assay with HOP-62 NSCLC; 107% with NCI-H460 lung; 88.2% in the assay with HOP-92 NSCLC. For the same compound, the growth was 97.2% in the assay on NCI-H522 lung, 103% with A549/ATCC NSCLC, 103% with 786-0 renal and 106% in the assay on COLO 205 colon.
As for `CC[C@]12C=CCN3CC[C@]4(C(=C(C(=O)OC)C1)Nc1cc5c(cc14)[C@@H]1[C@H](O5)[C@@H](O)[C@@]4(CC)CC(C(=O)OC)=C5Nc6cc(O)ccc6[C@@]56CCN1C46)C32` (stereo not given in full), the growth in the assay with NCI-H23 lung is -40.9% (active); in the assay on NCI-H226 lung it was -1.32% (active); in the assay with NCI-H322M lung, 0.163% (active); in the assay on HOP-62 NSCLC, 16.6%; with NCI-H460 lung it was 10.3%; in the assay with HOP-92 NSCLC it was 35.5%. For the same compound, the growth in the assay with NCI-H522 lung was -22.8% (active); in the assay with A549/ATCC NSCLC, 20.2%; in the assay with 786-0 renal, 6.94% (active); in the assay on COLO 205 colon, -48% (active).
`O=C(COc1ccc(/C=C2\C(=O)Nc3ccc(Cl)cc32)cc1)Nc1ccc(Cl)cc1`: the growth with NCI-H23 lung was 59.7%; with NCI-H226 lung, 74%; in the assay on NCI-H322M lung it was 74.3%; in the assay with HOP-62 NSCLC, 63.2%; in the assay with NCI-H460 lung it was 23.7%; in the assay on HOP-92 NSCLC it was 93.5%. Also, the growth was 45.3% in the assay on NCI-H522 lung, 57% with A549/ATCC NSCLC, 68.3% in the assay with 786-0 renal and 90.5% in the assay with COLO 205 colon.
Regarding `Cn1ncc2ncc(-c3ccc4ncc(C#N)c(N5CCc6cc(F)c(Cl)cc65)c4c3)cc21`, the growth with NCI-H23 lung was 46.8%; with NCI-H226 lung, 24.7%; with NCI-H322M lung, 38.9%; in the assay with HOP-62 NSCLC, 22.3%; in the assay with NCI-H460 lung, 38.5%; with HOP-92 NSCLC, 7.43% (active). In addition, the growth in the assay with NCI-H522 lung was 20.3%; in the assay on A549/ATCC NSCLC, 27.8%; with 786-0 renal, 21.8%; in the assay with COLO 205 colon, 51.4%.
As for `CN1CCN(c2ccc(Nc3nc(NCCNC(=O)c4ccc(F)cc4)c4sccc4n3)cc2)CC1`, the growth is 74.2% in the assay with NCI-H23 lung; 91.1% with NCI-H226 lung; 81.7% in the assay with NCI-H322M lung; 99.4% with HOP-62 NSCLC; 84.5% with NCI-H460 lung; 50.1% in the assay with HOP-92 NSCLC. The growth in the assay on NCI-H522 lung was 68.1%; with A549/ATCC NSCLC it was 77.9%; with 786-0 renal, 52.3%; in the assay on COLO 205 colon it was 44.3%.
As to `O=C(N/N=C\c1ccc([N+](=O)[O-])cc1)c1ccc2nc(-c3ccc(Br)cc3)[nH]c2c1`, the growth in the assay on NCI-H23 lung was 8.79% (active); in the assay on NCI-H226 lung, 62.4%; with NCI-H322M lung, 68.2%; with HOP-62 NSCLC it was 29.7%; in the assay on NCI-H460 lung, -43.8% (active); in the assay on HOP-92 NSCLC it was 55%. Also, the growth with NCI-H522 lung is 5.47% (active); in the assay on A549/ATCC NSCLC, 27.2%; with 786-0 renal it was 36.8%; in the assay with COLO 205 colon, -50.6% (active).
Take `CCOc1cccc(/C(N)=N/C(N)=N/c2nc3ccccc3s2)c1`: the growth in the assay on NCI-H23 lung was 66.4%; with NCI-H226 lung, 78.6%; in the assay with NCI-H322M lung it was 91%; with HOP-62 NSCLC, -38.7% (active); in the assay on NCI-H460 lung it was 70.4%; in the assay with HOP-92 NSCLC, 105%. Also, the growth was 94.3% in the assay on NCI-H522 lung, -20% (active) in the assay with A549/ATCC NSCLC, 105% in the assay on 786-0 renal and 113% in the assay with COLO 205 colon.
For the compound `COc1ccc(C(=O)c2c(N)c(C#N)cn2-c2ccc(Cl)cc2Cl)cc1`, the growth in the assay with NCI-H23 lung is 93.3%; in the assay on NCI-H226 lung, 97.2%; in the assay with NCI-H322M lung it was 93.8%; in the assay with HOP-62 NSCLC, 99.7%; in the assay with NCI-H460 lung it was 100%; in the assay with HOP-92 NSCLC, 101%. The growth was 90.3% with NCI-H522 lung, 93.4% with A549/ATCC NSCLC, 103% in the assay on 786-0 renal and 109% with COLO 205 colon.
For the compound `NC1=NC2(CCCC2)N(c2ccc(S(=O)(=O)Nc3nccs3)cc2)C(N)=N1`, the growth in the assay on NCI-H23 lung is 101%; in the assay on NCI-H226 lung, 100%; in the assay with NCI-H322M lung, 103%; with HOP-62 NSCLC, 110%; in the assay with NCI-H460 lung, 102%; in the assay with HOP-92 NSCLC, 113%. For the same compound, the growth is 102% with NCI-H522 lung, 104% in the assay on A549/ATCC NSCLC, 105% in the assay on 786-0 renal and 113% in the assay on COLO 205 colon.
For the compound `CC(=O)OC[C@@]12Oc3c(cccc3-c3ccc(O)c4c3O[C@]3(COC(C)=O)C(=C4O)C(=O)C[C@H](C)[C@@H]3OC(C)=O)C(O)=C1C(=O)C[C@H](C)[C@@H]2OC(C)=O`, the growth is 2.54% (active) with NCI-H23 lung; 25.9% with NCI-H226 lung; 33.1% in the assay with NCI-H322M lung; 8.14% (active) in the assay with HOP-62 NSCLC; 10.3% in the assay with NCI-H460 lung; -25.2% (active) in the assay with HOP-92 NSCLC. Further, the growth is -7.22% (active) with NCI-H522 lung, 19.4% in the assay with A549/ATCC NSCLC, 27.7% in the assay with 786-0 renal and -3.3% (active) in the assay on COLO 205 colon.
As for `Cc1ncn(-c2ccc(/C=N/Nc3ccnc4cc(Cl)ccc34)cc2)c1C`, the growth with NCI-H23 lung is 54.1%; with NCI-H226 lung, 94.1%; in the assay on NCI-H322M lung it was 45.5%; with HOP-62 NSCLC, 102%; in the assay with NCI-H460 lung, -52.3% (active); with HOP-92 NSCLC it was -28.2% (active). The growth is -66.2% (active) in the assay on NCI-H522 lung, 0.0933% (active) in the assay on A549/ATCC NSCLC, -89.4% (active) in the assay on 786-0 renal and -96.5% (active) in the assay on COLO 205 colon.
Take `CC1=C(C)C(=O)C(Nc2cccc(C(=O)OC(C)(C)C)c2)=CC1=O`: the growth in the assay on NCI-H23 lung was 28.8%; in the assay on NCI-H226 lung it was 64.5%; in the assay with NCI-H322M lung, 94.5%; with HOP-62 NSCLC, 78.4%; with NCI-H460 lung it was 93.1%; in the assay with HOP-92 NSCLC, 78.8%. The growth in the assay on NCI-H522 lung is 82.2%; with A549/ATCC NSCLC, 106%; with 786-0 renal it was 89.9%; in the assay with COLO 205 colon it was 107%.
`O=C1C(SCc2ccccc2)=C(Cl)CN1c1ccccc1`: the growth is 95.6% with NCI-H23 lung; 101% in the assay on NCI-H226 lung; 97.3% in the assay on NCI-H322M lung; 104% in the assay with HOP-62 NSCLC; 102% in the assay on NCI-H460 lung; 94.5% with HOP-92 NSCLC. For the same compound, the growth is -48.8% (active) in the assay with NCI-H522 lung, 106% with A549/ATCC NSCLC, 104% with 786-0 renal and 130% with COLO 205 colon.
Regarding `CCCCCC[n+]1ccc(SCC(=O)n2ccc3ccccc32)c2ccccc21`, the growth in the assay with NCI-H23 lung is 63.8%; in the assay with NCI-H226 lung, 79.5%; in the assay on NCI-H322M lung it was 94%; in the assay on HOP-62 NSCLC, 90.2%; with NCI-H460 lung it was 99.5%; with HOP-92 NSCLC, 81.2%. For the same compound, the growth in the assay on NCI-H522 lung was 73.5%; in the assay on A549/ATCC NSCLC, 101%; in the assay on 786-0 renal it was 102%; in the assay with COLO 205 colon, 99.4%.

The record behind these values is PubChem BioAssay (NCI).
